38 compounds from the supplement of paper PMC6805474 can be followed below.
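Note: visual microscopic scoring of shape, motility and density changes versus 0.5% DMSO solvent controls, one point per descriptor, degeneracy or death scored 4, mean of duplicate wells.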

The first assay relates to Schistosoma mansoni schistosomula (NMRI). Description: phenotypic severity score (0-4); higher = more antischistosomal effect, active = 2 or more. The note with it: 48 h; 10 µM.
For `COc1ccc(-c2nc(-c3cccc(NC(=O)Cc4ccc(F)cc4)c3)no2)cc1OC`, the phenotypic severity score is 0 (inactive).
Same read-out and setting: with `CNC(=O)CNc1nc(-c2ccccn2)nc2scc(-c3ccccc3)c12` the figure was 0 (inactive); with `COc1cc(Br)cc2cc(C(=O)Nc3cccc(C(F)(F)F)c3)c(=O)oc12`, 0 (inactive); with `O=C(CCC1CCCCC1)Nc1cccc(-c2nnc(-c3ccco3)o2)c1`, 4 (active).
As to `O=C(NC1CCCCC1)N1CCN(Cc2ccc3c(c2)OCO3)CC1`, the phenotypic severity score was 0 (inactive).
As for `NCC(=O)N1CCn2c(nc(-c3ccccc3)c2Nc2ccc3c(c2)OCO3)C1`, the phenotypic severity score was 0 (inactive).
Same read-out and setting: with `COc1ccc(Nc2ccccc2NC(=O)c2ccc(O)nc2)cc1` the figure was 0 (inactive); with `O=C(Nc1cccc(Cl)c1)c1cnc(N2CCN(c3ccncc3)CC2)c(Cl)c1`, 4 (active); with `COc1cccc(-c2nc3c(N4CCCC4)cccc3n2CC2CCCN2)n1` (stereo not drawn), 4 (active).
Turning to `CN(C(=O)c1cc2c(-c3cncnc3)cccc2[nH]1)c1ccccc1`, the phenotypic severity score is 0 (inactive).
Same read-out and setting: with `CN1CCN(c2nccc3nc(-c4ccc(F)c(F)c4)[nH]c23)CC1` the figure was 0 (inactive); with `CNc1cc(C)nc(C2CN(C(=O)c3n[nH]c4ccccc34)CCO2)c1` (stereo not drawn), 0 (inactive).
As to `CN(C)c1cc(NC(=O)Nc2ccccc2)c2ccccc2n1`, the phenotypic severity score is 0 (inactive).
As to `COc1cc(NC(=O)Cc2nn(C)c(=O)c3ccccc23)ccc1Cl`, the phenotypic severity score was 0 (inactive).
Same read-out and setting: to `O=C(NCCc1ccccc1)c1cc(-c2cccnc2)cnc1NCC1CC1` belongs 2 (active).
Take `CN1CCN(CCCOc2ncc(Nc3ncc(-c4ccc(C(F)(F)F)c(F)c4)nc3C(N)=O)cn2)CC1`: the phenotypic severity score is 3 (active).
Same read-out and setting: with `Cc1cc(Cl)c(S(=O)(=O)N2CCCC2)cc1OCC(=O)NC1CCCCC1` the figure was 0 (inactive); with `CCCn1c(NC(=O)c2ccc3ccccc3n2)nc2ccccc21`, 0 (inactive); with `Cc1nn(C(=O)Nc2cccc(C(F)(F)F)c2)c(C)c1Sc1ncccn1`, 0 (inactive).
`CCOc1ccccc1NC(C)C(=O)Nc1cc(C(F)(F)F)ccc1N1CCOCC1` (stereo not drawn): the phenotypic severity score is 0 (inactive).

The same assay, now with this note: 72 h; 10 µM.
Take `O=C(Nc1cnc2ccccc2c1)c1cccc(-n2cnnn2)c1`: the phenotypic severity score is 0 (inactive).
Same read-out and setting: with `Cc1cc(C)n(-c2ccc(NC(=O)C3CCN(Cc4cnc(C)s4)CC3)cc2)n1` the figure was 0 (inactive); with `Cc1cc(O)nc(-n2nc(C)cc2C)n1`, 0 (inactive).
Take `O=C(C1CCN(c2nnnn2-c2ccccc2)CC1)N1CCc2ccccc2C1`: the phenotypic severity score is 0 (inactive).
Consider `FC(F)(F)c1cnc(Sc2nnc(-c3ccncc3)o2)c(Cl)c1`, for which the phenotypic severity score is 2 (active).
As to `COc1cccc(-c2cc3c(Nc4cccnc4)nccc3[nH]2)c1`, the phenotypic severity score is 0 (inactive).
The same measure, in the same setting: to `CCN(CC)CCCCCCNc1cc(OC)cc2c(C)ccnc12` belongs 0 (inactive); to `Cc1ncc(-c2ccnc(Nc3ccc(S(C)(=O)=O)cc3)n2)n1C(C)C`, 0 (inactive); to `N=C(N)Nc1ccc(-c2ccc(-c3ccc(N=C(N)N)c(Cl)c3)o2)cc1Cl`, 0 (inactive).
The same measure, in the same setting: to `O=C(Nc1ccccc1)c1ccc(-c2cc3ccncc3cc2OC2CCNCC2)s1` belongs 0 (inactive).
For the compound `CC1CCCCN1C(=O)NCCc1coc(-c2ccc(F)cc2)n1` (stereo not drawn), the phenotypic severity score is 0 (inactive).
On the same count and under the same terms, with `Cc1ccc(Oc2ccc(NC(=O)CNc3ccccc3N3CCCC3=O)cc2)cc1` the figure was 0 (inactive).
Regarding `Nc1ncnc2[nH]nc(Cc3cccc4ccccc34)c12`, the phenotypic severity score was 3 (active).
As for `CCCCN(CCCC)c1c(C#N)cc(S(=O)(=O)Nc2ccccc2)cc1C#N`, the phenotypic severity score is 0 (inactive).
Consider `NS(=O)(=O)c1cncc(-c2ccc3nccc(-c4cn[nH]c4)c3n2)c1`, for which the phenotypic severity score was 0 (inactive).
For the compound `Cc1nn2c(O)c3c(nc2c1-c1ccc(F)cc1)CCCC3`, the phenotypic severity score is 0 (inactive).
Take `c1cncc(NCc2ccc(-c3cc4ccncc4cc3OC3CCNCC3)s2)c1`: the phenotypic severity score is 4 (active).
Still for that read-out and setting: with `CC(=O)NC[C@H]1CN(c2ccc(N3CCSCC3)c(F)c2)C(=O)O1` the figure was 0 (inactive); with `COc1ccc(-c2nc(-c3cccc(NC(=O)Cc4ccc(F)cc4)c3)no2)cc1OC`, 1 (inactive).
On to `CNC(=O)CNc1nc(-c2ccccn2)nc2scc(-c3ccccc3)c12`, for which the phenotypic severity score was 0 (inactive).
`COc1cc(Br)cc2cc(C(=O)Nc3cccc(C(F)(F)F)c3)c(=O)oc12`: the phenotypic severity score was 0 (inactive).
With `O=C(CCC1CCCCC1)Nc1cccc(-c2nnc(-c3ccco3)o2)c1`, the phenotypic severity score is 4 (active).
`O=C(NC1CCCCC1)N1CCN(Cc2ccc3c(c2)OCO3)CC1`: the phenotypic severity score is 0 (inactive).
For the compound `NCC(=O)N1CCn2c(nc(-c3ccccc3)c2Nc2ccc3c(c2)OCO3)C1`, the phenotypic severity score was 2 (active).
As to `COc1ccc(Nc2ccccc2NC(=O)c2ccc(O)nc2)cc1`, the phenotypic severity score is 0 (inactive).
Take `O=C(Nc1cccc(Cl)c1)c1cnc(N2CCN(c3ccncc3)CC2)c(Cl)c1`: the phenotypic severity score is 4 (active).
Consider `COc1cccc(-c2nc3c(N4CCCC4)cccc3n2CC2CCCN2)n1` (stereo not drawn), for which the phenotypic severity score is 4 (active).
On to `CN(C(=O)c1cc2c(-c3cncnc3)cccc2[nH]1)c1ccccc1`, for which the phenotypic severity score is 0 (inactive).
Regarding `CN1CCN(c2nccc3nc(-c4ccc(F)c(F)c4)[nH]c23)CC1`, the phenotypic severity score is 0 (inactive).
Same read-out and setting: with `CNc1cc(C)nc(C2CN(C(=O)c3n[nH]c4ccccc34)CCO2)c1` (stereo not drawn) the figure was 0 (inactive); with `CN(C)c1cc(NC(=O)Nc2ccccc2)c2ccccc2n1`, 0 (inactive); with `COc1cc(NC(=O)Cc2nn(C)c(=O)c3ccccc23)ccc1Cl`, 0 (inactive).
As to `O=C(NCCc1ccccc1)c1cc(-c2cccnc2)cnc1NCC1CC1`, the phenotypic severity score was 0 (inactive).
In the case of `CN1CCN(CCCOc2ncc(Nc3ncc(-c4ccc(C(F)(F)F)c(F)c4)nc3C(N)=O)cn2)CC1`, the phenotypic severity score is 3 (active).
Still for that read-out and setting: with `Cc1cc(Cl)c(S(=O)(=O)N2CCCC2)cc1OCC(=O)NC1CCCCC1` the figure was 0 (inactive); with `CCCn1c(NC(=O)c2ccc3ccccc3n2)nc2ccccc21`, 0 (inactive).
Regarding `Cc1nn(C(=O)Nc2cccc(C(F)(F)F)c2)c(C)c1Sc1ncccn1`, the phenotypic severity score was 0 (inactive).
Regarding `CCOc1ccccc1NC(C)C(=O)Nc1cc(C(F)(F)F)ccc1N1CCOCC1` (stereo not drawn), the phenotypic severity score is 0 (inactive).
